Bioassay records: PubChem, National Center for Advancing Translational Sciences (NCATS)
The list is not random: actives were taken first. Their share in the collection is about 14%.
NS1 inh: blocks influenza NS1 protein function; Potency, µM (top dose mostly 46.1 µM), for the others: at the highest dose activity, positive = more growth; 0.4% of 270,000 active; AID 2326; further: potency means the concentration at half of the fitted maximal effect; actives are rising curves; nearly all actives have a fitted effect of over 50% in size
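In this qHTS, NS1 from influenza A is expressed in budding yeast, where it slows growth. Cells are switched from glucose to 2% galactose medium (pH 6.0, -URA), treated with compound, and growth recovery is read at OD600.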
LmPK inh: inhibitors of Leishmania mexicana pyruvate kinase | AID 1721 | Potency, µM (highest dose often 57.5 µM), for the others: top-dose activity change, negative = inhibition, usual class: inhibitors | 0.37% of 290,000 active | purified LmPK, Kinase-Glo ATP luminescence, 1 h; active means well fitted curve in the direction sought with a large enough effect; inconclusive means small, poorly fitted or top-dose-only effect, or another doubt; inactive means no such curve, though single readings can be large; an effect the other way counts as inactive or inconclusive; further: potency means the concentration at half of the fitted maximal effect; on the % scale 0 is the no-effect control and ±100 the full control effect
Target sequence (Q27686 whole entry, looked up): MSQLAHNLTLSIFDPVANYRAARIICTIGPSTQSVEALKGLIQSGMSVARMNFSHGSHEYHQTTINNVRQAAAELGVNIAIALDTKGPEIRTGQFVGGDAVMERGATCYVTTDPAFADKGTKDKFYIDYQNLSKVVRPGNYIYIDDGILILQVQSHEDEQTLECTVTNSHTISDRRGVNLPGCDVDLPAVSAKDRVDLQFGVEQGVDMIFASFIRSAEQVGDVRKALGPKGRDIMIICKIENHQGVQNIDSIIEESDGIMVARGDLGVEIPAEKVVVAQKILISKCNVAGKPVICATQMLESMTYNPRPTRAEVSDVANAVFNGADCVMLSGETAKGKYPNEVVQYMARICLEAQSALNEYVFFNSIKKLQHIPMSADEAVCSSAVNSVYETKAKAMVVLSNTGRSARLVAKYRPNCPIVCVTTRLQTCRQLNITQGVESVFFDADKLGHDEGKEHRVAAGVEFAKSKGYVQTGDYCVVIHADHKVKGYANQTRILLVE
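0.1 nM LmPK, 0.5 mM PEP, 0.1 mM ADP; 50 mM imidazole pH 7.2, 7 mM MgCl2, 50 mM KCl; 1 h RT. Kinase-Glo luminescence readout, normalized to no-enzyme (full inhibition) and uninhibited wells.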
CHX counter-1: counter-screen for Shiga toxin inhibitors: cycloheximide protein synthesis inhibition; cell reporter, cycloheximide protein synthesis inhibition counterscreen; max response, %; 12% of 300,000 active; AID 2314; in the data active means max response mostly above about 13%, no sharp cut-off; inactive means mostly below about 14%; further: read at 38.3 µM for the half of the compounds with a filed dose; 0% is about no effect
Giardia FBPA inh: Giardia lamblia aldolase inhibition; A8B2U2; purified Giardia FBPA; Potency, µM (highest dose often 59.6 µM), for the others: top-dose activity, negative = inhibition, usual class: inhibitors; 0.71% of 290,000 active; active means well fitted curve in the direction sought with a large enough effect; inconclusive means small, poorly fitted or top-dose-only effect, or another doubt; inactive means no such curve, though single readings can be large; an effect the other way counts as inactive or inconclusive; further: potency means the concentration at half of the fitted maximal effect; on the % scale 0 is the no-effect control and ±100 the full control effect; nearly all actives have a fitted effect of over 55% in size
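40 nM FBPA preincubated 10 min at RT with compound (up to 57.5 uM final), then substrate plus GAPDH/TPI/NAD/arsenate coupling and diaphorase/resazurin added. Fluorescence read after 20 min at RT, 525/598 nm.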
Shiga inhibitor: inhibitors of Shiga toxin in Vero cells | inhibition, % at 38.7 µM | 9.2% of 290,000 active | AID 2315 | Vero cells, Shiga toxin protein synthesis inhibition reporter; in the data active means inhibition mostly above about 28%, no sharp cut-off; inactive means mostly below about 43%; further: 0% is about no effect
CHX counter-2: counter-screen for Shiga toxin inhibitors: cycloheximide protein synthesis block. shares compounds with Shiga inhibitor. Cycloheximide counterscreen, protein synthesis reporter, Shiga toxin assay. Potency, µM (doses to about 38.3 µM), without a hit: top-dose activity (activation), actives largely listed as activators. 3% of 510 active. AID 2318; further: potency means the concentration at half of the fitted maximal effect; 0% is about no effect
* = called active by the depositor; [ ] = dose if it differs, or a comment. Unless noted, the call rests on the fitted dose curve.

How did CCC(C)(O)c1[nH]c2ccc(C(F)(F)F)cc2c1C (centres undefined) do in these assays?
NS1 inh: -56%; LmPK inh: -6%; CHX counter-1: -3; Giardia FBPA inh: 0%; Shiga inhibitor: 18*; CHX counter-2: 1%

How did CC(Oc1ccccc1)C(=O)N=C1SC2CS(=O)(=O)CC2N1c1cccc(F)c1 (centres undefined) do in these assays?
NS1 inh: 5%; LmPK inh: 5%; CHX counter-1: -1; Shiga inhibitor: 4

What do the screens show for `CC(=O)c1cccc(NC(=O)NCc2ccc3c(c2)OCO3)c1`?
NS1 inh: -10%; LmPK inh: -12%; CHX counter-1: 13; Giardia FBPA inh: -2%; Shiga inhibitor: -6

Results for COc1ccc(C(=O)N/N=C(\C)CC(=O)Nc2ccccn2)cc1OC ?
NS1 inh: 4%; LmPK inh: 0%; CHX counter-1: -6; Giardia FBPA inh: -18%; Shiga inhibitor: 1

Results for COc1ccccc1C(=O)CSc1nccn1C ?
NS1 inh: 9%; LmPK inh: -3%; CHX counter-1: 17; Giardia FBPA inh: -27%; Shiga inhibitor: 22*; CHX counter-2: 5%

What do the screens show for `Cc1cc(C)nc(NS(=O)(=O)c2ccc(NC(=O)C3COc4ccccc4O3)cc2)n1` (centres undefined)?
NS1 inh: -1%; LmPK inh: 7%; CHX counter-1: -5; Giardia FBPA inh: 13%; Shiga inhibitor: 11

How did NS(=O)(=O)c1cc(C(=O)NCC2CCCCC2)ccc1Cl do in these assays?
NS1 inh: 5%; LmPK inh: 1%; CHX counter-1: -3; Giardia FBPA inh: -1%; Shiga inhibitor: 56*; CHX counter-2: 2%

How did C1CSC2(N1)C1CC3CC(C1)CC2C3 (centres undefined) do in these assays?
NS1 inh: -2%; LmPK inh: -9%; CHX counter-1: -3; Giardia FBPA inh: inconclusive; Shiga inhibitor: -11

Results for CCOC(=O)N1CCC(NC(=O)CC2C(=O)NCCN2Cc2ccccc2)CC1 (centres undefined) ?
NS1 inh: -11%; LmPK inh: -5%; CHX counter-1: 9; Shiga inhibitor: -7

How did COc1ccc(C2CC(c3ccccc3)=NN2c2ccc(S(N)(=O)=O)cc2)cc1OC (centres undefined) do in these assays?
NS1 inh: 14%; LmPK inh: 3%; CHX counter-1: 7; Giardia FBPA inh: -12%; Shiga inhibitor: -11

How did Cn1c(SCc2ccccn2)nnc1-c1ccncc1 do in these assays?
NS1 inh: 1%; LmPK inh: 9%; CHX counter-1: 30; Giardia FBPA inh: -15%; Shiga inhibitor: 2

What do the screens show for `COc1cccc(C(=O)Nc2nnc(S(=O)(=O)N(C)Cc3ccc(F)cc3)s2)c1`?
NS1 inh: -17%; LmPK inh: 1%; CHX counter-1: -1; Giardia FBPA inh: -28%; Shiga inhibitor: 13

How did O=C(/C=C/c1ccc(Cl)cc1)N1CCN(Cc2ccccc2)CC1 do in these assays?
NS1 inh: -12%; LmPK inh: -1%; CHX counter-1: 9; Giardia FBPA inh: 11%; Shiga inhibitor: 25*; CHX counter-2: 3%

How did O=C(c1ccc(N2CCOCC2)nc1)N1CCOCC1 do in these assays?
NS1 inh: -9%; LmPK inh: 0%; CHX counter-1: 1; Giardia FBPA inh: -2%; Shiga inhibitor: 58*; CHX counter-2: 5%

How did COc1ccc(NC(=O)NNC(=O)CCc2ccc(O)c(O)c2)cc1OC do in these assays?
NS1 inh: -6%; LmPK inh: -16%; CHX counter-1: -3; Giardia FBPA inh: -7%; Shiga inhibitor: -4

Results for O=C(/C=C/c1ccc(S(=O)(=O)NCc2ccco2)cc1)N1CCN(c2ccccc2)CC1 ?
LmPK inh: 4%; CHX counter-1: 4; Giardia FBPA inh: -4%; Shiga inhibitor: 66*; CHX counter-2: 5%

Results for CSc1ccc(/C=N/S(=O)(=O)c2ccccc2)cc1 ?
NS1 inh: 3%; LmPK inh: 5%; CHX counter-1: -1; Giardia FBPA inh: 7%; Shiga inhibitor: -17

What do the screens show for `CCc1ccc2oc(-c3cccc(N)c3)nc2c1`?
NS1 inh: -66%; LmPK inh: inconclusive; CHX counter-1: 23; Giardia FBPA inh: -5%; Shiga inhibitor: 29

What do the screens show for `Cc1c(C(=O)Nc2nc3ccccc3[nH]2)oc2ccc(Br)cc12`?
NS1 inh: 0%; LmPK inh: -1%; CHX counter-1: 12; Giardia FBPA inh: 17%; Shiga inhibitor: 14*; CHX counter-2: 10µM*

How did COC(=O)c1c(NC(=O)c2ccn(C)n2)sc2c1CCC2 do in these assays?
NS1 inh: -1%; LmPK inh: -1%; CHX counter-1: 5; Giardia FBPA inh: 9%; Shiga inhibitor: 40*; CHX counter-2: inconclusive

Results for O=C(NCC(=O)N1CCCC(C(F)(F)F)C1)c1ccc(Oc2ccccc2)cc1 (centres undefined) ?
NS1 inh: inconclusive; LmPK inh: -6%; CHX counter-1: 20; Shiga inhibitor: 21*; CHX counter-2: -1%

How did COCCCNC(=O)CCc1ccccc1 do in these assays?
NS1 inh: 6%; LmPK inh: -5%; CHX counter-1: -3; Giardia FBPA inh: 4%; Shiga inhibitor: -7

How did O=C/C=C/c1ccccc1 do in these assays?
CHX counter-1: 16; Giardia FBPA inh: 2%; Shiga inhibitor: 64*; CHX counter-2: inconclusive

What do the screens show for `Cc1c(C(=O)N2CCc3ccccc32)cnn1C`?
NS1 inh: -2%; LmPK inh: -5%; CHX counter-1: 6; Giardia FBPA inh: 4%; Shiga inhibitor: 49*; CHX counter-2: 5%

What do the screens show for `Cn1c(CN2CCCCC2)nc2cc(NC(=O)c3ccc(Cl)cc3)ccc21`?
NS1 inh: -14%; LmPK inh: -4%; CHX counter-1: 2; Giardia FBPA inh: 7%; Shiga inhibitor: 27*; CHX counter-2: 6%

How did Cc1ccc(-c2cc(C3C4C=CCCC4(C)C(=O)N3Cc3ccccc3)ccc2F)cc1 (centres undefined) do in these assays?
CHX counter-1: 10; Giardia FBPA inh: 1%; Shiga inhibitor: -2

Results for O=C(CN1CCN(S(=O)(=O)c2ccccc2)CC1)NCCc1ccccc1 ?
NS1 inh: 8%; LmPK inh: 5%; CHX counter-1: -6; Shiga inhibitor: -10

Results for CC#CCN1c2ccccc2[C@]23C[C@@H](C(=O)OC)N(C(=O)c4cccs4)C2=NC(C(=O)OC)=C(C(=O)OC)[C@H]13 ?
LmPK inh: 4%[11.5 µM]; Giardia FBPA inh: 5%[12.9 µM]

What do the screens show for `O=C(CCn1cnnn1)Nc1ccccc1`?
LmPK inh: 8%; CHX counter-1: 9; Giardia FBPA inh: 2%; Shiga inhibitor: 22*; CHX counter-2: -3%

What do the screens show for `O=C(c1ccco1)N1CCN=C1SCc1c(F)cccc1Cl`?
NS1 inh: -2%; LmPK inh: 7%; CHX counter-1: 2; Giardia FBPA inh: 19%; Shiga inhibitor: 26
